Experimental findings from PubChem BioAssay (Tox21) are described below.

Structures are written as SMILES. Values without a mark were called inactive. Results filed as inconclusive are left out. Activity calls are given as the source filed them. Unless noted, the call rests on the fitted dose curve.

The nature of assay [1]: Nuclear factor erythroid 2-related factor 2/antioxidant responsive element (Nrf2/ARE) small molecule agonists: qHTS cell viability counter screen in human keratinocytes (AID 1919968; active means well fitted curve in the direction sought with a large enough effect in the repeat runs; an effect the other way counts as inactive or inconclusive; further: nearly all actives have a fitted effect of over 55% in size). In outline: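 Cytotoxicity was multiplexed with the Nrf2/ARE luciferase assay in the same wells. Stably transfected HaCaT keratinocytes were treated with test compounds for 23 h at 37 C. Cell viability was then measured by CellTiter-Fluor fluorescence.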
For orientation: In qHTS, concentration-response curves come from the screen itself.

Assay [2] in a line: Nuclear factor erythroid 2-related factor 2/antioxidant responsive element (Nrf2/ARE) small molecule agonists: luciferase reporter gene qHTS assay in human keratinocytes (AID 1919969). Further: nearly all actives have a fitted effect of over 35% in size. A general note: A reporter such as luciferase makes a cellular process visible.
In assay [3] the target is Gonadotropin-releasing hormone receptor (Homo sapiens) (UniProt P30968). Description: Human gonadotropin-releasing hormone receptor (GnRHR) small molecule agonists, calcium flux assay in GnRHR-HEK293 cells (AID 1920063). Further: nearly all actives have a fitted effect of over 35% in size. An outline of the steps:
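Agonist activity was measured as intracellular calcium flux in HEK293 cells engineered to stably express human GnRHR. After dye loading for 1 hour at 37 C, compounds in DMSO were added and fluorescence was followed for 3 minutes.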
A general note: Calcium flux is commonly read through the fluorescence of an indicator in the cells.

Assay [4] concerns the target KiSS-1 receptor (Homo sapiens) (UniProt Q969F8). The assay is described as follows: Human kisspeptin (KISS1R) small molecule agonists, calcium flux assay in KISS1R-HEK293 cells (AID 1920064; active means well fitted curve in the direction sought with a large enough effect in the repeat runs; an effect the other way counts as inactive or inconclusive). An outline of the steps:
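Agonist activity is monitored as intracellular calcium rise in engineered HEK293 cells carrying human KISS1R. Cells are dye-loaded for 1 h at 37 C before compound addition, and fluorescence is recorded for 3 min.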

Assay [5] in a line: G protein-coupled receptor (GPCR) small molecule agonists, calcium flux assay: HEK293 wild type cell line counter screen (AID 1920065). In outline: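 Seed cells, incubate 18 h (37 C, 5% CO2); add calcium dye, 1 h at 37 C; pin-transfer compounds, ATP control or DMSO; read fluorescence 480/540 nm each second for 3 min.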
Assay [6] in a line: p53 small molecule agonists, cell-based qHTS assay with human liver microsomes (AID 1963577).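 Further: p53 response element beta-lactamase reporter cells with liver microsomes plus NADPH.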 In outline:
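Reporter activation was measured by LiveBLAzer fluorescence intensity in p53RE-bla cells, which had been exposed to compounds for 16 h at 37 C alongside 0.5 mg/mL human liver microsomes and 0.5 mg/mL NADPH (final concentrations).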

Assay [7] is described as follows: p53 small molecule agonists, cell-based qHTS assay with rat liver microsomes (AID 1963578). An outline of the steps:
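Compound in DMSO added to p53RE-bla cells 5 h post-plating; rat microsomes/NADPH 0.5 mg/mL final; 16 h, 37 C; LiveBLAzer 2 h RT.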

Assay [8] can be described thus: p53 small molecule agonists, cell-based qHTS assay with human liver microsomes: qHTS cell viability counter screen (AID 1963579). Further: nearly all actives have a fitted effect of over 45% in size. In outline:
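HLM-supplemented (0.5 mg/mL final) and NADPH-supplemented (0.5 mg/mL final) p53RE-bla cultures, 4,000 cells per well, were dosed with compounds in DMSO for 16 h at 37 C; luminescent ATP detection (CellTiter-Glo, 30 min, room temperature) quantified surviving cells.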

The nature of assay [9]: p53 small molecule agonists, cell-based qHTS assay with rat liver microsomes: qHTS cell viability counter screen (AID 1963580). Further: nearly all actives have a fitted effect of over 45% in size. An outline of the steps:
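Counter screen for cytotoxicity under metabolic activation: rat liver microsomes and NADPH, 0.5 mg/mL final each, added with compounds to p53RE-bla HCT-116 cells; 16 h at 37 C, then ATP luminescence read.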

A short description of assay [10]: p53 small molecule agonists, cell-based qHTS assay: qHTS cell viability counter screen (AID 1963581). Further: nearly all actives have a fitted effect of over 45% in size. An outline of the steps:
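Viability was counter-screened in parallel with the p53 agonist reporter by measuring intracellular ATP luminescence in the same HCT-116 p53RE-bla wells after 16 h compound treatment at 37 C.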

Assay [11] is described as follows: p53 small molecule agonists, cell-based qHTS assay (AID 1963582; active means well fitted activation curve with a large enough effect in the signal ratio in the repeat runs, not every such curve was filed as active; the % refers to the signal ratio). An outline of the steps:
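Cells carrying a p53-responsive bla reporter are treated with test compounds for 16 h at 37 C; beta-lactamase activity is then detected with LiveBLAzer B/G FRET substrate after 2 h at room temperature.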

The target of assay [12] is 5-hydroxytryptamine receptor 2A (Homo sapiens) (UniProt P28223). Description: 5-hydroxytryptamine receptor 2A (HTR2A) small molecule agonists, cell-based qHTS assay (AID 1963587). Further: nearly all actives have a fitted effect of over 30% in size. In outline: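 HTR2A-CHO cells, plated 18 h at 37 C/5% CO2, dye-loaded 1 h at 37 C; compounds in DMSO added by pin tool (agonist mode). Intracellular calcium flux read as kinetic fluorescence on FDSS over 2 min at 1 s intervals.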

Assay [13] deals with Muscarinic acetylcholine receptor M1 (Homo sapiens) (UniProt P11229). The assay is described as follows: Cholinergic receptor muscarinic 1 (CHRM1) small molecule antagonists, cell-based qHTS assay (AID 1963588). Further: nearly all actives have a fitted effect of over 40% in size. Further: potency means the concentration at half of the fitted maximal effect. An outline of the steps:
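Compounds were tested at 15 concentrations in three independent runs. Dye-loaded CHRM1-CHO cells were exposed 5 min at room temperature before stimulation by acetylcholine added at 50nM. Intracellular calcium was read kinetically on FDSS for 3 min.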

The target is the same in assay [14]. The assay is described as follows: Cholinergic receptor muscarinic 1 (CHRM1) small molecule agonists, cell-based qHTS assay (AID 1963589). Further: nearly all actives have a fitted effect of over 35% in size. An outline of the steps: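 Cells were plated and incubated 18 h at 37 C/5% CO2, loaded with calcium dye for 1 h at 37 C, then treated with compounds in DMSO. Fluorescence was recorded kinetically at 1 sec intervals.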
Assay [15] can be described thus: cAMP Responsive Elements (CRE) small molecule agonists, cell-based qHTS assay (AID 1963590). In outline:
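Cells carrying a CRE-driven beta-lactamase reporter (HEK 293T) are seeded, incubated overnight (18 h), and treated with test compounds for 3 h at 37 C; reporter activity is then detected with a FRET substrate after 2 h at room temperature.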

Assay [16] has as its target Beta-2 adrenergic receptor (Homo sapiens) (UniProt P07550). The assay is described as follows: Adrenergic beta2 receptor (ADRB2) small molecule antagonists, cell-based qHTS assay (AID 1963592). Further: series mostly up to about 92 µM; nearly all actives have a fitted effect of over 50% in size. In outline: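 Assay format: CHO-ADRB2 cells, 18-20hr seeding at 37C/5% CO2, then compound plus 1nM isoproterenol agonist mix for 0.5hr RT. Homogeneous time-resolved fluorescence cAMP detection after 1hr, expressed as 665/615 nm ratio.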

For assay [17] the target is unchanged. The assay is described as follows: Adrenergic beta2 receptor (ADRB2) small molecule agonists, cell-based qHTS assay (AID 1963593). Further: potency means the concentration at half of the fitted maximal effect.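 On activation: CHO cells stably overexpressing human ADRB2.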 In outline: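 CHO cells stably over-expressing ADRB2 were plated overnight at 37C, then dosed with compounds plus a stimulation mix containing 100uM IBMX and 25uM Ro-20-1724 for 0.5hr at room temperature. cAMP was measured by HTRF competition, 1hr.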

The target of assay [18] is D(2) dopamine receptor (Homo sapiens) (UniProt P14416). The assay is described as follows: Dopamine D2 receptor (DRD2) small molecule agonists, cell-based qHTS assay (AID 1963594). Further: nearly all actives have a fitted effect of over 35% in size. In outline: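 HEK293 cells stably expressing DRD2 were cultured 24 h at 37 C, then given Ro20-1724 (0.1 mM final) and compounds for 10 min at room temperature. NKH477 (200nM) was then added for 30 min. cAMP was read by HTRF.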

For assay [19] the target is unchanged. Description: Dopamine D2 receptor (DRD2) small molecule antagonists, cell-based qHTS assay (AID 1963595; active means well fitted inhibition curve with a large enough effect in the signal ratio in the repeat runs, with a control signal flat; the % refers to the signal ratio). In outline: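 Readout: HTRF cAMP, cAMP-d2 competing with cellular cAMP for anti-cAMP cryptate, read after 1 h. Cells: DRD2-HEK293. Conditions: 0.1 mM Ro20-1724, 12 nM quinpirole, 200 nM NKH477, 30 min RT.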
Assay [20] in a line: cAMP Responsive Elements (CRE) small molecule antagonists, cell-based qHTS assay (AID 1963591; active means well fitted inhibition curve with a large enough effect in the signal ratio in the repeat runs, not every such curve was filed as active; the % refers to the signal ratio). In outline:
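Cells (CRE-bla HEK 293T, DMEM with 10% dialyzed FBS and 25 mM HEPES) are seeded and incubated 18 h. Compounds are added with NKH477 agonist at 0.25 uM final for 3 h, then FRET substrate for 2 h.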

Chain of Beta-2 adrenergic receptor (Homo sapiens) (P07550 whole entry, looked up): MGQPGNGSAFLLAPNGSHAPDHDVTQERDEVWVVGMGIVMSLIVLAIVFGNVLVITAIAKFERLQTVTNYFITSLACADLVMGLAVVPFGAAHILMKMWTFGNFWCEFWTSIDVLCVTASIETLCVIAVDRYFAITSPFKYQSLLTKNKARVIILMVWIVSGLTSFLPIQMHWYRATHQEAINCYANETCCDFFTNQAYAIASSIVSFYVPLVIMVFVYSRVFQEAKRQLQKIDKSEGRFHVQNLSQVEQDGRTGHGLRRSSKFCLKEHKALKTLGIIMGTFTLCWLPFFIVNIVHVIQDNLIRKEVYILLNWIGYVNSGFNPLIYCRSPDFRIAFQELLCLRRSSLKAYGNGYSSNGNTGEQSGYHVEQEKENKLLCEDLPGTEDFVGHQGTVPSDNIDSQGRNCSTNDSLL
Chain of D(2) dopamine receptor (Homo sapiens) (P14416 whole entry, looked up): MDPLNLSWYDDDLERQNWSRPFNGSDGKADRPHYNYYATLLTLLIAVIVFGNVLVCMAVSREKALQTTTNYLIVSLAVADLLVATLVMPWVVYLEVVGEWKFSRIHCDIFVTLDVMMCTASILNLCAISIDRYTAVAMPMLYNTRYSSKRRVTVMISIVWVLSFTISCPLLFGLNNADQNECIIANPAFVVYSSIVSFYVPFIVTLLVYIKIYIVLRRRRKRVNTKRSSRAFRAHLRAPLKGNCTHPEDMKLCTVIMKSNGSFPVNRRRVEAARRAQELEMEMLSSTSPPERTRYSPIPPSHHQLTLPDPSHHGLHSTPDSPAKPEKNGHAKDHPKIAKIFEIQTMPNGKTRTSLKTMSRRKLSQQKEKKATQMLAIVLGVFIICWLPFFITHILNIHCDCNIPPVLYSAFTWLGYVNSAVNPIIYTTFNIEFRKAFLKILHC
Chain of Muscarinic acetylcholine receptor M1 (Homo sapiens) (P11229 whole entry, looked up): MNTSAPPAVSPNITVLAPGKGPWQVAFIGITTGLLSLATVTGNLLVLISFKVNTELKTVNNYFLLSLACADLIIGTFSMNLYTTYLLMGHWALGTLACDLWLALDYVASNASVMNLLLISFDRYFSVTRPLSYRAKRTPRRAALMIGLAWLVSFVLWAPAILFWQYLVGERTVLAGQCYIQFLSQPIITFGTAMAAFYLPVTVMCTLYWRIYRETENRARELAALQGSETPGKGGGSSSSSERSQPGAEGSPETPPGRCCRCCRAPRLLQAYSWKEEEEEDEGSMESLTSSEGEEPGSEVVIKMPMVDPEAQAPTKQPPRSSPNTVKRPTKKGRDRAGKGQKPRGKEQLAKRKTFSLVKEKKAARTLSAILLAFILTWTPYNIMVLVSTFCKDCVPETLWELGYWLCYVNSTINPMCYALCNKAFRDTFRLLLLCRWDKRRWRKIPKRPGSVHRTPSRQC
Chain of 5-hydroxytryptamine receptor 2A (Homo sapiens) (P28223 whole entry, looked up): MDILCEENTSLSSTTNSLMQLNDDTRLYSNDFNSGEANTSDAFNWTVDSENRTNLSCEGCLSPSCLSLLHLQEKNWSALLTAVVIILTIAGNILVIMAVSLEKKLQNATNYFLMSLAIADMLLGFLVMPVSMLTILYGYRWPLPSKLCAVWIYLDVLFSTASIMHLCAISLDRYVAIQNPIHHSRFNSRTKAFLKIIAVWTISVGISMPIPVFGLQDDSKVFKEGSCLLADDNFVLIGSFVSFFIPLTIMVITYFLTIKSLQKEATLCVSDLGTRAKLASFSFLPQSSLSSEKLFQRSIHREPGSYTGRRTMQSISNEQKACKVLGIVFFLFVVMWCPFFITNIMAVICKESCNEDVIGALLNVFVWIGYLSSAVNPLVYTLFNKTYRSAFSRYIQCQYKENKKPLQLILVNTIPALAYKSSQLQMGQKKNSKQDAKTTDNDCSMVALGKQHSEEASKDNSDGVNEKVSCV
Chain of Gonadotropin-releasing hormone receptor (Homo sapiens) (P30968 whole entry, looked up): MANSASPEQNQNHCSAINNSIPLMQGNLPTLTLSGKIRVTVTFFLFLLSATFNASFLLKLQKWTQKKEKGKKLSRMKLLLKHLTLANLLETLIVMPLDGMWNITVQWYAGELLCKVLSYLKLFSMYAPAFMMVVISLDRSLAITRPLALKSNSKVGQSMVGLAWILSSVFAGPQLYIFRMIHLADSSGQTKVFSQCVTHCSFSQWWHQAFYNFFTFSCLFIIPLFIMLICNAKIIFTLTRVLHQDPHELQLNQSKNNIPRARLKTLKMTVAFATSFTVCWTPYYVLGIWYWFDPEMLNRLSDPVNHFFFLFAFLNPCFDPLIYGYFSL
Chain of KiSS-1 receptor (Homo sapiens) (Q969F8 whole entry, looked up): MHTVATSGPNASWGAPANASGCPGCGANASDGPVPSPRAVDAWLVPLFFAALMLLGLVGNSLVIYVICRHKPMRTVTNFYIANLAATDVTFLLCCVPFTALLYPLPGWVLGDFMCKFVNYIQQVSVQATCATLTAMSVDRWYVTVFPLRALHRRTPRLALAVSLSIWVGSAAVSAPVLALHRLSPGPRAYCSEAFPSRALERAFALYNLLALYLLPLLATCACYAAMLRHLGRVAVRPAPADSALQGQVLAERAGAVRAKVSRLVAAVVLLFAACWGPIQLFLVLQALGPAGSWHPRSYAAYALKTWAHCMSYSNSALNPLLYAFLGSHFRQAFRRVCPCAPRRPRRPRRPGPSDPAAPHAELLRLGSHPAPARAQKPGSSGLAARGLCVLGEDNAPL

On to `Oc1ccccc1C=NCc1ccccc1`, for which the Potency entry in assay [1], in assay [2], in assay [3], in assay [6], in [7] and in assay [8] was “inactive” throughout. Besides, the Potency entry in [9], in assay [10], in [11], in assay [12], in [13] and in assay [14] was “inactive” throughout. The Potency entry in [15], in assay [16], in [17], in assay [18] and in assay [19] was “inactive” throughout. The result in assay [4] and in assay [5] was inactive.

Take `CCCCOc1ccc(C(=O)CCN2CCCCC2)cc1`: the Potency result in [1], in assay [2], in [3], in [6], in [7] and in assay [8] was “inactive” throughout. Further, the Potency entry in assay [9], in assay [10], in assay [11], in assay [12], in [14] and in [15] was “inactive” each time. For the same compound, the Potency result in assay [20], in assay [18] and in assay [19] was “inactive” throughout. The outcome in [4] and in assay [5] was inactive. Moreover, the Potency in assay [13] was 10.3 µM (active); in assay [17] it was 13.3 µM (active).

For the compound `CC(C)CCCCCCOC(=O)CCCCC(=O)OCCCCCCC(C)C`, the Potency entry in assay [1], in [2], in [3], in assay [6], in assay [7] and in assay [8] was “inactive” in each case. The Potency result in assay [9], in assay [10], in assay [11], in [12], in assay [13] and in assay [14] was “inactive” throughout. Besides, the Potency entry in assay [15], in assay [20], in [16], in assay [17] and in assay [19] was “inactive” throughout. The result in assay [4] and in assay [5] was inactive.

Turning to `O=C(O)C(O)[C@H](O)[C@@H](O)[C@H](O)[C@H](O)CO` (some centres undefined), the Potency result in [1], in [2], in [3], in assay [6], in assay [7] and in assay [8] was “inactive” each time. Further, the Potency entry in assay [9], in [10], in assay [11], in assay [12], in assay [13] and in assay [14] was “inactive” each time. The Potency result in assay [15], in [20], in assay [16], in [18] and in assay [19] was “inactive” in each case. The outcome in [4] and in assay [5] was inactive.

Turning to `Cc1cn([C@@H]2O[C@H](CO)[C@@H](O)[C@@H]2F)c(=O)[nH]c1=O`, the Potency entry in assay [1], in assay [2], in assay [3], in assay [6], in assay [7] and in assay [8] was “inactive” each time. Further, the Potency result in assay [9], in [10], in assay [11], in assay [12], in [13] and in [14] was “inactive” in each case. Besides, the Potency result in [15], in [20], in [16], in assay [18] and in assay [19] was “inactive” each time. The result in assay [4] and in assay [5] was inactive.

As to `CC[C@@H](N)CO`, the Potency entry in [1], in [2], in [3], in assay [6], in assay [7] and in [8] was “inactive” each time. The Potency entry in assay [9], in [10], in assay [11], in assay [12], in [13] and in assay [14] was “inactive” each time. The Potency result in assay [15], in [20], in [16], in assay [18] and in [19] was “inactive” in each case. Further, the result in [4] and in assay [5] was inactive.
